The supplement of paper PMC10338343
± gives the standard deviation.

Key:
[1] = system: MILI (PIWIL2) piRISC loaded with L1MC piRNA (26 nt); assay: pre-steady-state target cleavage rate (min^-1); guide: L1MC piRNA 5'p-UAACUAAAUACUAUGCAAGCUGUAGG; higher = faster piRNA-guided slicing of the target;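 further: 1 nM active piRISC with 0.1 nM target library at 33 °C single turnover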
Procedure, shortened: (§1)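 The pre-steady-state cleavage rate was calculated from a burst-and-steady-state fit. Data came from Cleave-'n-Seq, in which […] transcribed, DNA-blocked target RNA library was mixed with 1 nM active affinity-purified piRISC carrying one synthetic guide, with or without 500 nM GTSF1 partner protein, in HEPES–potassium acetate buffer at 33 °C for 0–8 or 0–960 min. Uncleaved targets were sequenced and normalised to depth and to weakly complementary targets, three trials were pooled, and k3 was capped at 0.0001 min^-1.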

[2] = system: EfPiwi piRISC loaded with L1MC piRNA (26 nt); assay: pre-steady-state target cleavage rate (min^-1); auxiliary factor: 500 nM Ephydatia muelleri Gtsf1; guide: L1MC piRNA 5'p-UAACUAAAUACUAUGCAAGCUGUAGG; MIWI and MILI are mouse PIWI proteins and EfPiwi is from a freshwater sponge; tags in brackets are library labels; higher = faster piRNA-guided slicing of the target
Procedure, shortened: as §1

[3] = auxiliary factor: 500 nM mouse GTSF1
[4] = auxiliary factor: none (no GTSF1)

UCCUGCUACGCUUGCAUAGUAUUUAGUUA
pre-steady-state target cleavage rate [1, 3]: 0.291 ± 0.025
pre-steady-state target cleavage rate [1, 4]: 0.0067 ± 0.0024
pre-steady-state target cleavage rate [2]: 0.0122 ± 0.0033

UCCUCCUACAGGAUGCAUAGUAUUUAGUAA
pre-steady-state target cleavage rate [1, 3]: 0.23 ± 0.017
pre-steady-state target cleavage rate [1, 4]: 0.00422 ± 0.0022
pre-steady-state target cleavage rate [2]: 0.0119 ± 0.0048

UCCUCCUACAGCUUGCAUAGUAAUUUCAAA
pre-steady-state target cleavage rate [1, 3]: 0.182 ± 0.038
pre-steady-state target cleavage rate [2]: 0.00321 ± 0.0026

UCCUGGUACAGGUAGCAUAGUAUUUAGUUA
pre-steady-state target cleavage rate [1, 3]: 0.21 ± 0.021
pre-steady-state target cleavage rate [1, 4]: 0.00976 ± 0.0036
pre-steady-state target cleavage rate [2]: 0.00853 ± 0.0036

UCCUGGAUGAGCUUACAUAGUAUUUAGUUA
pre-steady-state target cleavage rate [1, 3]: 0.153 ± 0.019
pre-steady-state target cleavage rate [1, 4]: 0.00591 ± 0.0023
pre-steady-state target cleavage rate [2]: 0.00581 ± 0.0024

UCCUGCUACACCUUGCAAAGUAUUUAGUUA
pre-steady-state target cleavage rate [1, 3]: 0.106 ± 0.0086
pre-steady-state target cleavage rate [1, 4]: 0.00675 ± 0.0025
pre-steady-state target cleavage rate [2]: 0.00571 ± 0.0021

UCCUGGUACAGCUUGCAAGUAUUUAGUUA
pre-steady-state target cleavage rate [1, 3]: 0.113 ± 0.014
pre-steady-state target cleavage rate [1, 4]: 0.00636 ± 0.0022
pre-steady-state target cleavage rate [2]: 0.00546 ± 0.0031

UCCUGGUAUAGCUUGCAUAGUAUUUAGUUA
pre-steady-state target cleavage rate [1, 3]: 0.252 ± 0.022
pre-steady-state target cleavage rate [1, 4]: 0.011 ± 0.0024
pre-steady-state target cleavage rate [2]: 0.0287 ± 0.0075

UCCUGGAUGUGCUUGCAUAGUAUUUAAGUUA
pre-steady-state target cleavage rate [1, 3]: 0.158 ± 0.018
pre-steady-state target cleavage rate [1, 4]: 0.00961 ± 0.0032
pre-steady-state target cleavage rate [2]: 0.0404 ± 0.015

UCCUGGAACAGCUUACAUAGUAUUUAGUUA
pre-steady-state target cleavage rate [1, 3]: 0.223 ± 0.018
pre-steady-state target cleavage rate [1, 4]: 0.00953 ± 0.0027
pre-steady-state target cleavage rate [2]: 0.0502 ± 0.012

UCCUGGAUGUCCUUGUAUAGUAUUUAGUUA
pre-steady-state target cleavage rate [1, 3]: 0.119 ± 0.018
pre-steady-state target cleavage rate [1, 4]: 0.0121 ± 0.0026
pre-steady-state target cleavage rate [2]: 0.00424 ± 0.0024

UCCUCGUACAGCUUGCUUAGUAUUUAGUUA
pre-steady-state target cleavage rate [1, 3]: 0.286 ± 0.016
pre-steady-state target cleavage rate [1, 4]: 0.00785 ± 0.0024
pre-steady-state target cleavage rate [2]: 0.0519 ± 0.012

UCCUGGAUGUGCUGUGCAUAGUAUUUAGUUA
pre-steady-state target cleavage rate [1, 3]: 0.131 ± 0.015
pre-steady-state target cleavage rate [1, 4]: 0.00886 ± 0.004
pre-steady-state target cleavage rate [2]: 0.00568 ± 0.0024

UCCUGGAUGUGCUUGCAUAGUAGUUUAGUUA
pre-steady-state target cleavage rate [1, 3]: 0.0704 ± 0.017
pre-steady-state target cleavage rate [1, 4]: 0.00921 ± 0.0027
pre-steady-state target cleavage rate [2]: 0.0051 ± 0.0034

UCCUCCUACAGCUUCCUUAGUAUUUAGUUA
pre-steady-state target cleavage rate [1, 3]: 0.216 ± 0.025
pre-steady-state target cleavage rate [1, 4]: 0.00443 ± 0.002
pre-steady-state target cleavage rate [2]: 0.00472 ± 0.0022

UCCUGGAUGAGGAUGCAUAGUAUUUAGUUA
pre-steady-state target cleavage rate [1, 3]: 0.103 ± 0.017
pre-steady-state target cleavage rate [1, 4]: 0.00665 ± 0.0021
pre-steady-state target cleavage rate [2]: 0.00336 ± 0.0024

UCCUGGAUGAGCUUGCACAGUAUUUAGUUA
pre-steady-state target cleavage rate [1, 3]: 0.172 ± 0.014
pre-steady-state target cleavage rate [1, 4]: 0.00869 ± 0.0031
pre-steady-state target cleavage rate [2]: 0.0152 ± 0.0046

UCCUGGAACAGCUUGGAAAGUAUUUAGUUA
pre-steady-state target cleavage rate [1, 3]: 0.125 ± 0.0077
pre-steady-state target cleavage rate [1, 4]: 0.00969 ± 0.0023
pre-steady-state target cleavage rate [2]: 0.0164 ± 0.0053

UCCUGGAUCAGCUUGCAUAAUAUUUAGUUA
pre-steady-state target cleavage rate [1, 3]: 0.253 ± 0.031
pre-steady-state target cleavage rate [1, 4]: 0.00396 ± 0.0026
pre-steady-state target cleavage rate [2]: 0.0108 ± 0.0031

UCCUGGUACAGGUUGCAUAGUAUUUAGUUA
pre-steady-state target cleavage rate [1, 3]: 0.217 ± 0.022
pre-steady-state target cleavage rate [1, 4]: 0.0148 ± 0.004
pre-steady-state target cleavage rate [2]: 0.0211 ± 0.0053

UCCUCGAACAGCUUGCAUAGUAUUUAGUUA
pre-steady-state target cleavage rate [1, 3]: 0.3 ± 0.017
pre-steady-state target cleavage rate [1, 4]: 0.00922 ± 0.0026
pre-steady-state target cleavage rate [2]: 0.198 ± 0.038

UCCUGGAUCAGCUUGCAUACUAUUUAGUUA
pre-steady-state target cleavage rate [1, 3]: 0.0716 ± 0.011
pre-steady-state target cleavage rate [1, 4]: 0.0037 ± 0.0021
pre-steady-state target cleavage rate [2]: 0.0114 ± 0.0021

UCCUGGAACAGGUUGCAUAGUAUAUAGUUA
pre-steady-state target cleavage rate [1, 3]: 0.211 ± 0.023
pre-steady-state target cleavage rate [1, 4]: 0.00891 ± 0.0023
pre-steady-state target cleavage rate [2]: 0.0101 ± 0.0045

UCCUGGUACGGCUUGCAUAGUAUUUAGUUA
pre-steady-state target cleavage rate [1, 3]: 0.195 ± 0.03
pre-steady-state target cleavage rate [1, 4]: 0.0133 ± 0.0047
pre-steady-state target cleavage rate [2]: 0.00921 ± 0.0043

UCCUGGAACGAGCUUGCAUAGUAUUUAGUUA
pre-steady-state target cleavage rate [1, 3]: 0.239 ± 0.024
pre-steady-state target cleavage rate [1, 4]: 0.00792 ± 0.0025
pre-steady-state target cleavage rate [2]: 0.00926 ± 0.0022

UCCUGGAUCAGCUCUGCAUAGUAUUUAGUUA
pre-steady-state target cleavage rate [1, 3]: 0.246 ± 0.024
pre-steady-state target cleavage rate [1, 4]: 0.00786 ± 0.0034
pre-steady-state target cleavage rate [2]: 0.101 ± 0.023

UCCUGGAACACUUGCAUAGUAUUUAGUUA
pre-steady-state target cleavage rate [1, 3]: 0.194 ± 0.017
pre-steady-state target cleavage rate [1, 4]: 0.00651 ± 0.0021
pre-steady-state target cleavage rate [2]: 0.0107 ± 0.0034

UCCUGGUACACGCUUGCAUAGUAUUUAGUUA
pre-steady-state target cleavage rate [1, 3]: 0.167 ± 0.046
pre-steady-state target cleavage rate [1, 4]: 0.0158 ± 0.0071
pre-steady-state target cleavage rate [2]: 0.00613 ± 0.0031

UCCUCCUACAGCUUGCAUAGUCAUUUAGUUA
pre-steady-state target cleavage rate [1, 3]: 0.0182 ± 0.0076
pre-steady-state target cleavage rate [1, 4]: 0.00422 ± 0.0022
pre-steady-state target cleavage rate [2]: 0.00268 ± 0.0025

UCCUGGAACAGGAUGCAUAGUAUUUAGUUA
pre-steady-state target cleavage rate [1, 3]: 0.285 ± 0.016
pre-steady-state target cleavage rate [1, 4]: 0.0116 ± 0.0027
pre-steady-state target cleavage rate [2]: 0.00753 ± 0.0018

UCCUCCUACAGCUUGCAUAGUCUUUAGUUA
pre-steady-state target cleavage rate [1, 3]: 0.198 ± 0.023
pre-steady-state target cleavage rate [1, 4]: 0.00522 ± 0.0021
pre-steady-state target cleavage rate [2]: 0.0068 ± 0.0025

UCCUGGUACAGCUUGCAUAGUAUUUACGUUA
pre-steady-state target cleavage rate [1, 3]: 0.227 ± 0.039
pre-steady-state target cleavage rate [1, 4]: 0.00544 ± 0.0036
pre-steady-state target cleavage rate [2]: 0.00346 ± 0.0025

UCCUGGUACAGCUUCGCAUAGUAUUUAGUUA
pre-steady-state target cleavage rate [1, 3]: 0.274 ± 0.021
pre-steady-state target cleavage rate [1, 4]: 0.0125 ± 0.0035
pre-steady-state target cleavage rate [2]: 0.038 ± 0.0086

UCCUGGUACAGCUUGCAUAGUCUUUAGUUA
pre-steady-state target cleavage rate [1, 3]: 0.152 ± 0.025
pre-steady-state target cleavage rate [1, 4]: 0.00831 ± 0.003
pre-steady-state target cleavage rate [2]: 0.00738 ± 0.0024

UCCUGCUACAGCUUGGAUAGUAUUAAGUUA
pre-steady-state target cleavage rate [1, 3]: 0.198 ± 0.031
pre-steady-state target cleavage rate [1, 4]: 0.00579 ± 0.002
pre-steady-state target cleavage rate [2]: 0.0066 ± 0.0018

UCCUGGAUCAGCUAGCAUAGUAUUUAGAAA
pre-steady-state target cleavage rate [1, 3]: 0.139 ± 0.016
pre-steady-state target cleavage rate [2]: 0.0036 ± 0.0022

UCCUGCUACAGCUUGCAUAGUUUUUUCAAA
pre-steady-state target cleavage rate [1, 3]: 0.0433 ± 0.014
pre-steady-state target cleavage rate [2]: 0.00248 ± 0.0022

UCCUCCUACAGCUUGCAUAGAAUUUUGUUA
pre-steady-state target cleavage rate [1, 3]: 0.0525 ± 0.013
pre-steady-state target cleavage rate [2]: 0.00325 ± 0.0016

UCCUGGUACAGCUUGCUUAGUAUUAAGUUA
pre-steady-state target cleavage rate [1, 3]: 0.163 ± 0.041
pre-steady-state target cleavage rate [2]: 0.00311 ± 0.0027

UCCUGGAACAGCAUGCAUAGUAUUUUGUUA
pre-steady-state target cleavage rate [1, 3]: 0.116 ± 0.017
pre-steady-state target cleavage rate [2]: 0.00267 ± 0.0022

UCCUGGAUGAGCUUGCAUAGUAUUUAGCUUA
pre-steady-state target cleavage rate [1, 3]: 0.104 ± 0.026
pre-steady-state target cleavage rate [2]: 0.00409 ± 0.0018

UCCUGGAUCAGCUUGCAUAGUAAUUAGAAA
pre-steady-state target cleavage rate [1, 3]: 0.0807 ± 0.02
pre-steady-state target cleavage rate [2]: 0.00582 ± 0.0028

UCCUGGAACAGCUAGCAUAGUAUUUUGUUA
pre-steady-state target cleavage rate [1, 3]: 0.154 ± 0.029
pre-steady-state target cleavage rate [2]: 0.00465 ± 0.003

UCCUGGUACAGCUUGCAUAGUAUAUAGUAA
pre-steady-state target cleavage rate [1, 3]: 0.173 ± 0.034
pre-steady-state target cleavage rate [2]: 0.00335 ± 0.0022

UCCUGGAUCACCUUGCAUAGUAUUUAGAUA
pre-steady-state target cleavage rate [1, 3]: 0.111 ± 0.025
pre-steady-state target cleavage rate [2]: 0.00551 ± 0.005

UCCUGCUACAGCUUGCAUAGUAUUUAGUAA
pre-steady-state target cleavage rate [1, 3]: 0.182 ± 0.024
pre-steady-state target cleavage rate [2]: 0.00553 ± 0.0022

UCCUCCUACAGCUUGCAUAGUAUUUUGAAA
pre-steady-state target cleavage rate [1, 3]: 0.148 ± 0.03
pre-steady-state target cleavage rate [2]: 0.00602 ± 0.0032

UCCUGCUACAGCUUGCAUACUAUUUUGUUA
pre-steady-state target cleavage rate [1, 3]: 0.0252 ± 0.0096
pre-steady-state target cleavage rate [2]: 0.00432 ± 0.0019

UCCUCCUACUGCUUGCAUAGUAUUUACAAA
pre-steady-state target cleavage rate [1, 3]: 0.0424 ± 0.011
pre-steady-state target cleavage rate [2]: 0.0028 ± 0.0021
